# PubChem BioAssay (NCATS)
# Results filed as inconclusive are left out. A call without a number means that no potency is given here. Calls of active or inactive are those of the source. Calls follow the shape of the dose curve; as a rule, active = well fitted inhibition curve with a large enough effect; inconclusive = small, poorly fitted or top-dose-only effect; inactive = flat fitted curve, though single readings scatter.
# Biological target: Ubiquitin carboxyl-terminal hydrolase 1 (Homo sapiens) (UniProt O94782)
# Sequence (O94782 whole entry, looked up): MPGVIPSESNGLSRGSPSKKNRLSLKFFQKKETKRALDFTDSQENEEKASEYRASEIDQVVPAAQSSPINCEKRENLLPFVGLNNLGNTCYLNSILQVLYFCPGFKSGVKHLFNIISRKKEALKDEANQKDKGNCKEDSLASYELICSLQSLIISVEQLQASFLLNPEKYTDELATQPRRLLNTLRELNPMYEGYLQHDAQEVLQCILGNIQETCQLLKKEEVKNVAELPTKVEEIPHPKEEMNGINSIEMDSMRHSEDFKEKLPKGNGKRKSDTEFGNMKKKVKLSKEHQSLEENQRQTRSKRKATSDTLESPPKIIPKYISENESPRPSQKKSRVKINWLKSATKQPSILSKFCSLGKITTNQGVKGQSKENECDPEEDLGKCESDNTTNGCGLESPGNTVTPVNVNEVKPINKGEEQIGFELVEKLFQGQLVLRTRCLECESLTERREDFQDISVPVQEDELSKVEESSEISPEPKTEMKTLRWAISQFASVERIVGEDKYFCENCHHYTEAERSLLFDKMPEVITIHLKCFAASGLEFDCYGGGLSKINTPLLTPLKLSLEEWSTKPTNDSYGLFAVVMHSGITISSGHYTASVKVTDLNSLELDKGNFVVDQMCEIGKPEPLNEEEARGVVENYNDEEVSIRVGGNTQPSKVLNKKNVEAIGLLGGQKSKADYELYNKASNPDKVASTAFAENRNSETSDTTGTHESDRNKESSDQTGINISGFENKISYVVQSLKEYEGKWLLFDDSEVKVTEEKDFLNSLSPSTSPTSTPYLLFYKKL
# Experiment: Inhibitors of USP1/UAF1: Pilot qHTS (AID 504865); also: nearly all actives have a fitted effect of over 35% in size
# Conditions: purified USP1/UAF1, Ub-rhodamine cleavage fluorescence; series mostly up to 114 µM
# How it was run: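 In 50mM HEPES pH 7.8 containing 0.5mM EDTA, 1mM TCEP, 0.1 mg/ml BSA and 0.01% Tween-20, 1nM USP1/UAF1 is exposed to compound for 15 min, then Ub-Rho (150nM final) is added and fluorescence is read over time.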
# Potency is read from the fitted curve at half-maximal effect.
row,Compound,Potency
1,COc1cc(O)c(C(=O)c2ccccc2)cc1S(=O)(=O)O,inactive
2,CC(=O)NC(=O)c1ccccc1O,inactive
3,Cn1c(=O)c2[nH]c(Br)nc2n(C)c1=O,inactive
4,O=C(CCCN1CC=C(n2c(=O)[nH]c3ccccc32)CC1)c1ccc(F)cc1,inactive
5,CC(C)Cn1cnc2c1c(=O)n(C)c(=O)n2C,inactive
6,Cc1cc2c(OCC(CNC(C)(C)C)OC(=O)c3ccccc3)cccc2[nH]1 (stereo not given),inactive
7,CC1=C(C(=O)O)N2C(=O)[C@@H](NC(=O)[C@H](N)c3ccccc3)[C@H]2SC1,inactive
8,CC(=O)O[C@H]1C[C@@H]2CC[C@@H]3[C@H](CC[C@@]4(C)[C@H]3C[C@H]([N+]3(C)CCCCC3)[C@@H]4OC(C)=O)[C@@]2(C)C[C@@H]1N1CCCCC1,inactive
9,C[N+]1(CC2COC(c3ccccc3)(C3CCCCC3)O2)CCCCC1 (stereo not given),inactive
10,Cc1ccccc1OCC(O)CO (stereo not given),inactive
11,COc1cc(C(=O)N2CCCCCCC2)cc(OC)c1OC,inactive
12,CC1(COc2ccc(CC3SC(=O)NC3=O)cc2)CCCCC1 (stereo not given),20 µM (active)
13,CC(C)NCC(O)c1ccc2ccccc2c1 (stereo not given),inactive
14,Nc1ccc(S(=O)(=O)Nc2cnc3ccccc3n2)cc1,inactive
15,Clc1cccc(C(c2ccc3nc[nH]c3c2)n2ccnc2)c1 (stereo not given),inactive
16,CC(=O)Nc1ccc(CC(=O)O)cc1,inactive
17,CCCc1ncc(C[n+]2ccccc2C)c(N)n1,inactive
18,CCNC(=O)NCc1cccc(Cl)c1,inactive
19,OCCOCCN1CCN(C2=Nc3ccccc3Sc3ccccc32)CC1,inactive
20,Cc1ccc(S(=O)(=O)NC(=O)NC2CCCC2)cc1,inactive
